Where “and” joins values, the source holds several entries; their conditions need not be identical. Identical values can stand only once. The whole screen tested about 290,000 compounds, of which about 2,700 (0.93%) were called active.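 Rule for the calls: active = inhibition above the screen-wide mean plus 3 SD, computed separately per campaign (cut at about 16% in these data); inactive = the rest.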 Only a selection was taken, and actives are over-represented in it overall.
tested on: Heat shock protein HSP 90 (rabbit reticulocyte lysate; luciferase refolding); assay: HSP90 inhibitors, primary screen, cell lysate, luminescence (AID 1789); conditions: 3 h, at 5.6 µM, stronger effect = higher value;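 note: 0% = DMSO wells and 100% = 60 µM geldanamycin wells; inhibitors lower the luminescence because luciferase stays unfolded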

inhibition, inactive:
Cc1sc2ncn(CC(=O)NCCCC(=O)N3CCN(c4ccccc4F)CC3)c(=O)c2c1C -3.37%
CCCCCCC(=O)Nc1nc(C)c(-c2csc(Nc3cccc(OC)c3)n2)s1 0.02%
CCC(=O)Nc1c(S(=O)(=O)c2ccccc2)c2nc3ccccc3nc2n1Cc1ccccc1 5.13%
CCOC(=O)Cn1c(=O)n(Cc2ccc(OC)cc2)c(=O)c2cccnc21 -2.48%
S=c1[nH]nc(-c2ccco2)n1/N=C/c1ccccc1 1.32%
Cc1ccccc1OCC(=O)N(Cc1cccc(F)c1)C1CCS(=O)(=O)C1 (stereo unspecified) -1.03%
COc1ccc(C(=O)NC2CCN(C(=S)Nc3ccccc3)CC2)cc1 3.9%
C#CCOc1ccc(/C=C2/C(=O)ON=C2C)cc1OCC 1.13%
COCC(=O)Nc1c(C(=O)N2CCCC2)oc2ccccc12 -3.81%
COc1ccc(NC(=O)c2ccco2)cc1NC(=O)c1ccc(C#N)cc1F -0.59%
COc1ccc2[nH]c(=O)c(CN(Cc3cccnc3)S(=O)(=O)c3ccccc3F)cc2c1 1.17%
COc1ccc(OCCCC(=O)NCCc2ccccc2)cc1 -4.96%
Nc1ccccc1SC(C[N+](=O)[O-])c1ccccc1 (stereo unspecified) -4.32%
COCC1CCN(C(=O)C2CCC(=O)N(Cc3cccc(C(F)(F)F)c3)C2)CC1 (stereo unspecified) 2.25%
Cn1c(=O)c2c(SCC(=O)NCC3CCCO3)nc(CC(C)(C)C)nc2n(C)c1=O (stereo unspecified) -3.22%
CCc1ccc(NC(=O)CCNS(=O)(=O)c2cccs2)cc1 -2.78%
CCC1(CC)NC(=O)N(Cc2nc3ccccc3s2)C1=O 1.16%
COc1nc(-c2ccc(Cl)cc2)ccc1-c1noc(-c2cccs2)n1 -4.45%
COCCCNC(=O)CNC(=O)c1nn(-c2ccc(OC)cc2)c(=O)c2ccccc12 -1.14%
COc1ccccc1NC(=O)CN(c1ccccc1OC)S(=O)(=O)c1ccccc1 0.43%
O=C(CCc1c[nH]c2ccccc12)NCCOc1ccccc1 -0.52%
CCC(=O)Nc1nc(C)c(C(=O)Nc2cccc(Cl)c2)s1 -0.01%
CC(C)c1nnc(NC(=O)C2CC(=O)N(CCc3ccc(F)cc3)C2)s1 (stereo unspecified) -2.78%
COc1cc(/C=N/NC(=O)c2cc(C)n(-c3ccc(F)cc3)c2C)cc(OC)c1O 6.31%
COc1ccc(NC(=O)NCc2ccc3c(c2)OCO3)c(OC)c1 -7.38%
Cc1onc(-c2ccccc2)c1C(=O)N1CCN(S(=O)(=O)c2ccccc2C(F)(F)F)CC1 -1.81%
COc1ccc(OCc2cccc(C(=O)N3CCCC3)c2)cc1 12.3%
CC(NCC(=O)Nc1cc(Cl)cc(Cl)c1)c1ccccc1 (stereo unspecified) 10.2%
C/C(=N\NC(=O)Cc1ccc(Cl)cc1)c1ccccn1 1.95%
Cc1cc(=O)oc2cc(OCC(=O)N3CCN(c4ccc(F)cc4)CC3)c(Cl)cc12 0.58%
O=C(NC1CCCCC1)C1c2ccccc2C(=O)N1Cc1ccco1 (stereo unspecified) -0.31%
CC1CC(C)CN(CCCNC(=O)Cn2ncc3c([nH]c4ccccc43)c2=O)C1 (stereo unspecified) 2.52%
CCN(CC)CCN1C(=O)C(=O)/C(=C(/O)c2ccc(OC)c(OC)c2)C1c1ccccn1 (stereo unspecified) 0.07%
CC(C)Cn1cnc2c1c(=O)n(CC(=O)NN)c(=O)n2Cc1ccccc1 -0.47%
O=C(CN1C(=O)c2ccccc2S1(=O)=O)NC1CCCCC1 0.8%
Oc1ccc(-c2onc3ccc(Cl)cc23)cc1 -0.76%
CSc1ccccc1NC(=O)c1cc(Cl)sc1Cl 2.29%
CC(NC(=O)c1ccco1)c1ccc2c(c1)OCO2 (stereo unspecified) -2.76%
CCc1c(C)sc(NC(=O)/C=C/c2ccc3c(c2)OCO3)c1C(=O)OC -8.23%
CCn1cc(/C=C(\NC(=O)c2ccc(C)cc2)C(=O)NCCN2CCOCC2)c2ccccc21 3.27%
COc1ccc(/C(C)=N\NC(=O)c2ccc(-c3ccccc3)cc2)c(F)c1 -2.33%
CCSc1nnc(SCC(=O)NNC(=O)c2ccccc2F)s1 -3.94%
Cc1cc(C(=O)Cn2cnc3cc([N+](=O)[O-])ccc3c2=O)c(C)n1CC1CCCO1 (stereo unspecified) -6.94%
Cc1ccc(NC(=O)C(CC(=O)O)C2CCCO2)c(C)c1 (stereo unspecified) -2.07%
COc1ccc(CCNC(=O)C(=O)NCC2OCCN2S(=O)(=O)c2ccc(OC)c(C)c2)cc1 (stereo unspecified) 3.33%
CCN(CC)CCN1C(=O)C(=O)/C(=C(/O)c2ccccc2)C1c1ccccc1F (stereo unspecified) 1.61%
Cc1cc(C(=O)CCl)c(C)n1CC1COc2ccccc2O1 (stereo unspecified) 4.06%
CCc1ccccc1NC(=O)[C@@H]1CCC(=O)N1C1OC(=O)c2c1ccc(OC)c2OC (stereo partly specified) -1.1%
CCC(C)(C)n1nnnc1C(c1ccc(OC)c(OC)c1)N1CCN(C(=O)c2ccco2)CC1 (stereo unspecified) -0.49%
Oc1ccc(N=Nc2nccs2)c(O)c1 0.13%
O=Cc1c(Nc2ccccc2Cl)nc2ccccn2c1=O 0.05%
Cc1cccc(C(=O)OC(C)CN2CCCC2)c1 (stereo unspecified) 0.74%
COc1ccc(C2=NN(c3nc4ccccc4s3)C(=O)C2)cc1 0.61%
CC(=O)NS(=O)(=O)c1ccc(N/C(N)=N/c2nc(C)cc(C)n2)cc1 -3.21%
Cc1csc(NC(=O)CSc2nc(=O)cc(N)n2-c2ccc(F)cc2)n1 -4.86%
O=c1oc2ccccc2cc1-c1csc(Nc2ccc(O)cc2)n1 -2.38%
CCCS(=O)(=O)N1CCCC(C(=O)NCc2ccco2)C1 (stereo unspecified) -2%
COc1ccc2c(c1)C(NS(=O)(=O)OCC(Cl)(Cl)Cl)CCC2 (stereo unspecified) -3.42%
CCOc1ccc(OCC(=O)Nc2c3c(nn2C(C)(C)C)CS(=O)(=O)C3)cc1 4.2%
O=C(NC1CCCC1)C(c1c(F)cccc1Cl)N(C(=O)c1csnn1)C1CC1 (stereo unspecified) -3.16%
COc1ccc(Cc2cc(-c3ccc(F)cc3)n[nH]c2=O)cc1 -1.15%
CCN1CCN(Cc2nc3c(c(=O)n(C)c(=O)n3C)n2CC(=O)c2ccccc2)CC1 0.91%
CCCOc1ccccc1C(=O)NCCCC(=O)O 1.45%
Cn1cc([N+](=O)[O-])c(C(=O)Nc2cnn(Cc3ccc(F)cc3)c2)n1 -0.28%
O=C(/C=C\NCC(=O)c1ccccc1)c1ccccc1 2.9%
Cc1ccc2[nH]c3c(=O)n(CC(=O)NCCc4ccc(Cl)cc4)ncc3c2c1 -1.14%
COc1ccc(OC)c(NC(=O)c2cccc(S(=O)(=O)N3CCN(C(C)=O)CC3)c2)c1 0.82%
CC1CN(C(=S)SCC(=O)c2ccccc2)CC(C)O1 (stereo unspecified) 1.9%
CC(C)CNC(=O)/C=C/C(=O)O 0.58% and -0.1%
CCN(CCCNC(=O)CCn1c(=O)[nH]c2ccsc2c1=O)c1ccccc1 0.39%
CC(C)(C)Nc1nc(-c2ccccn2)nc2ccccc12 -0.49%
Nc1nnnn1/N=C/c1cccc(Br)c1 -1.72%
COc1ccc(/C=N/Nc2nc(-c3ccc(C)cc3)c(C#N)c(=O)[nH]2)cc1 -6.02%
O=C1CSC(c2ccccc2)N1c1nc(-c2ccc(Cl)cc2Cl)cs1 (stereo unspecified) -0.17%
Cn1cccc1-c1nc2ccccc2n1C 2.48%
Cc1ccc(/C=C2/SC(=S)N(CCC(=O)NCCCN3CCOCC3)C2=O)cc1 -1.06%
Cc1cccc(C(=O)N2CCCC(Nc3ccc(C(C)C)cc3)C2)n1 (stereo unspecified) 2.58%

inhibition, active:
Cc1cc(C)nc(S/C=C/C(=O)c2ccccc2)n1 34.3%
Cc1cc(C(=O)COC(=O)C2CC2)c(C)n1-c1ccc(F)cc1 84.2%
CCS(=O)(=O)c1cc([N+](=O)[O-])c(Sc2ccccc2N)s1 20.8%
CCN(CC)C(=O)c1sc2nc(-c3ccccc3)ccc2c1N 16.5%
O=C(OCc1ccc(-c2ccccc2)cc1)c1cccc(O)c1 18.4%
O=C(O)c1ccc(N/N=C/c2ccc3ncccc3c2)cc1 16.2%
CCOc1ccc(-c2nnc(-c3ccco3)o2)cc1 30.8%
Cc1ccc(C(=O)COC(=O)c2cccc(N3C(=O)c4c(C)nc5ccccc5c4C3=O)c2)cc1C 21.8%
O=C(Nc1cccnc1)c1noc2c1CCCCC2 39.9%
Cc1cccc(NC(=O)/C=C/c2ccc3c(c2)OCO3)n1 22.8%
Clc1ccc2nc(CSc3ccccc3)cn2c1 25.5%
CCOc1c(Br)cc(/C=C2\C(=O)N(CCC#N)N=C2C)cc1OC 32.1%
Cc1ccc(SCC(=O)NC(=O)NCc2ccco2)c(C)c1 16.6%
COc1cccc(/C=C/c2ccc3ccccc3n2)c1OC(C)=O 26.1%
COc1cc(SC)ccc1C(=O)Nc1nc(C)cs1 82.5%
C/C(=N\NC(=S)NC1CCCCC1)c1ccc(C)o1 19.9%
O=C(Nc1ccn(Cc2ccccc2)n1)c1n[nH]c([N+](=O)[O-])c1Cl 22.3%
N#C/C=C\Oc1ccc(Cl)cc1N 19.9%
O=C(Cc1ccccc1)N1CCN(S(=O)(=O)c2ccc([N+](=O)[O-])cc2)CC1 20%

Reference: PubChem BioAssay AID1789 (The Scripps Research Institute Molecular Screening Center, 2009)
